Test results reported in the supplement of paper PMC9492666.
Counter-ions that a name gives are not always drawn.

Tests used:
[1] = tested on: HCC1937; assay: relative cell viability, compound + erastin, vs DMSO (fraction of DMSO control); higher = less growth inhibition; conditions: 72 h
[2] = tested on: MDA-MB-231; assay: as above; conditions: 72 h
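Further: viability read by CCK-8 kit in 96-well plates, part of a combination screen pairing lipid-metabolism-targeting compounds with erastin.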

SMILES | relative cell viability [1] | relative cell viability [2]
Cc1cc([N+](=O)[O-])ccc1NS(=O)(=O)c1cc(Cl)ccc1Cl + CCOc1ccccc1-n1c(C(C)N2CCN(C(=O)COc3ccc(Cl)cc3)CC2)nc2ccccc2c1=O [erastin] | 0.585 | 0.616
O=C(O)Cn1nnc(-c2cc(N3CCC(Oc4cc(F)ccc4Br)CC3)no2)n1 + CCOc1ccccc1-n1c(C(C)N2CCN(C(=O)COc3ccc(Cl)cc3)CC2)nc2ccccc2c1=O [erastin] | 0.529 | 0.679
COc1cc(O)c2c(c1)O[C@H](c1ccc(O)cc1)CC2=O [Sakuranetin] + CCOc1ccccc1-n1c(C(C)N2CCN(C(=O)COc3ccc(Cl)cc3)CC2)nc2ccccc2c1=O [erastin] | 0.648 | 0.527
COc1cccc(-n2c(=O)[nH]c3cc(Cl)n(-c4ccc(-c5cccc(OC)c5O)cc4)c3c2=O)c1 + CCOc1ccccc1-n1c(C(C)N2CCN(C(=O)COc3ccc(Cl)cc3)CC2)nc2ccccc2c1=O [erastin] | 0.66 | 0.852
C[N+](C)(C)CC(O)CC(=O)[O-] (stereo not drawn) [L(-)-Carnitine] + CCOc1ccccc1-n1c(C(C)N2CCN(C(=O)COc3ccc(Cl)cc3)CC2)nc2ccccc2c1=O [erastin] | 0.781 | 0.91
C=C1C[C@]2(O)O[C@@]3(CC2=C(C)C)[C@@H](C)CC[C@@H]13 [Isocurcumenol] + CCOc1ccccc1-n1c(C(C)N2CCN(C(=O)COc3ccc(Cl)cc3)CC2)nc2ccccc2c1=O [erastin] | 0.566 | 0.662
O=C(OC(C(F)(F)F)C(F)(F)F)N1CCC(C(O)(c2ccc3c(c2)OCO3)c2ccc3c(c2)OCO3)CC1 + CCOc1ccccc1-n1c(C(C)N2CCN(C(=O)COc3ccc(Cl)cc3)CC2)nc2ccccc2c1=O [erastin] | 0.53 | 0.546
O=C(NCCS(=O)(=O)c1ccc(C(F)(F)F)cn1)c1ccc(Cl)cc1 + CCOc1ccccc1-n1c(C(C)N2CCN(C(=O)COc3ccc(Cl)cc3)CC2)nc2ccccc2c1=O [erastin] | 0.511 | 0.503
O=C(CC(C(=O)O)c1c[nH]c2ccccc12)c1ccc(F)cc1F (configuration not stated) [Mitochonic acid 5] + CCOc1ccccc1-n1c(C(C)N2CCN(C(=O)COc3ccc(Cl)cc3)CC2)nc2ccccc2c1=O [erastin] | 0.931 | 1
CC(C)(O)[C@@H]1Cc2cc3ccc(=O)oc3cc2O1 [marmesin] + CCOc1ccccc1-n1c(C(C)N2CCN(C(=O)COc3ccc(Cl)cc3)CC2)nc2ccccc2c1=O [erastin] | 0.645 | 0.646
CC(C)Cc1ccc([C@H](C)C(=O)O)cc1 [Dexibuprofen] + CCOc1ccccc1-n1c(C(C)N2CCN(C(=O)COc3ccc(Cl)cc3)CC2)nc2ccccc2c1=O [erastin] | 0.901 | 0.642
O=C(NNc1ccccc1)c1ccncc1 [PluriSln 1] + CCOc1ccccc1-n1c(C(C)N2CCN(C(=O)COc3ccc(Cl)cc3)CC2)nc2ccccc2c1=O [erastin] | 0.518 | 0.696
CN1c2ccccc2C(=O)Nc2cnc(Nc3ccc(N4CCC(O)CC4)cc3)nc21 + CCOc1ccccc1-n1c(C(C)N2CCN(C(=O)COc3ccc(Cl)cc3)CC2)nc2ccccc2c1=O [erastin] | 0.205 | 0.644
COc1ccc(C(=O)/C=C/c2ccccc2)cc1 [4'-Methoxychalcone] + CCOc1ccccc1-n1c(C(C)N2CCN(C(=O)COc3ccc(Cl)cc3)CC2)nc2ccccc2c1=O [erastin] | 0.54 | 0.54
CCCc1cc(-c2nc(-c3ccc(C)cc3)cs2)ccn1 [Fatostatin] + CCOc1ccccc1-n1c(C(C)N2CCN(C(=O)COc3ccc(Cl)cc3)CC2)nc2ccccc2c1=O [erastin] | 0.534 | 0.595
C[C@H](CCC(=O)O)[C@H]1CC[C@H]2[C@@H]3CC[C@@H]4C[C@H](O)CC[C@]4(C)[C@H]3CC[C@]12C [Lithocholic acid] + CCOc1ccccc1-n1c(C(C)N2CCN(C(=O)COc3ccc(Cl)cc3)CC2)nc2ccccc2c1=O [erastin] | 0.832 | 0.688
CC1=C(/C=C/C(C)=C/C=C/C(C)=C/C=C/C=C(C)/C=C/C=C(C)/C=C/C2=C(C)C(=O)[C@@H](O)CC2(C)C)C(C)(C)C[C@H](O)C1=O [Astaxanthin] + CCOc1ccccc1-n1c(C(C)N2CCN(C(=O)COc3ccc(Cl)cc3)CC2)nc2ccccc2c1=O [erastin] | 0.674 | 1.56
CN(CCOc1ccc(CC2SC(=O)NC2=O)cc1)c1ccccn1 (configuration not stated) [Rosiglitazone HCl] + CCOc1ccccc1-n1c(C(C)N2CCN(C(=O)COc3ccc(Cl)cc3)CC2)nc2ccccc2c1=O [erastin] | 0.619 | 0.774

SMILES | relative cell viability [1] | relative cell viability [2]
N=C(N)NCCC(=O)O [3-Guanidinopropionic Acid] + CCOc1ccccc1-n1c(C(C)N2CCN(C(=O)COc3ccc(Cl)cc3)CC2)nc2ccccc2c1=O [erastin] | 0.714 | 0.852
CC(C)CCC[C@@H](C)[C@H]1CC[C@H]2[C@@H]3CCC4=CC(=NO)CC[C@]4(C)[C@H]3CC[C@]12C [Olesoxime] + CCOc1ccccc1-n1c(C(C)N2CCN(C(=O)COc3ccc(Cl)cc3)CC2)nc2ccccc2c1=O [erastin] | 0.673 | 0.663
NC(N)=NN=Cc1cccc(Cl)c1Cl [Raphin1] + CCOc1ccccc1-n1c(C(C)N2CCN(C(=O)COc3ccc(Cl)cc3)CC2)nc2ccccc2c1=O [erastin] | 0.556 | 0.558
COc1ccc2c(c1)CCC1C2CCC2(C)C(NCCCCCCN3C(=O)C=CC3=O)CCC12 (configuration not stated) + CCOc1ccccc1-n1c(C(C)N2CCN(C(=O)COc3ccc(Cl)cc3)CC2)nc2ccccc2c1=O [erastin] | 0.47 | 0.67
Oc1ccc(/C=C/c2cc(O)cc(O)c2)cc1 [Resveratrol] + CCOc1ccccc1-n1c(C(C)N2CCN(C(=O)COc3ccc(Cl)cc3)CC2)nc2ccccc2c1=O [erastin] | 0.635 | 0.853
CN(CCOc1ccc(CC2SC(=O)NC2=O)cc1)c1ccccn1 (configuration not stated) [Rosiglitazone maleate] + CCOc1ccccc1-n1c(C(C)N2CCN(C(=O)COc3ccc(Cl)cc3)CC2)nc2ccccc2c1=O [erastin] | 0.824 | 0.965
CC(C)=CCC(O)C1=CC(=O)c2c(O)ccc(O)c2C1=O (single isomer, unassigned; (+)) [(+)-Shikonin] + CCOc1ccccc1-n1c(C(C)N2CCN(C(=O)COc3ccc(Cl)cc3)CC2)nc2ccccc2c1=O [erastin] | 0.159 | 0.494
CCC(=O)O[C@]1(C(=O)CCl)[C@@H](C)C[C@H]2[C@@H]3C[C@H](F)C4=CC(=O)C=C[C@]4(C)[C@@]3(F)[C@@H](O)C[C@@]21C [Halobetasol Propionate] + CCOc1ccccc1-n1c(C(C)N2CCN(C(=O)COc3ccc(Cl)cc3)CC2)nc2ccccc2c1=O [erastin] | 0.708 | 0.973
C=CC[S+]([O-])C[C@H](N)C(=O)O (some centres not stated) [Alliin] + CCOc1ccccc1-n1c(C(C)N2CCN(C(=O)COc3ccc(Cl)cc3)CC2)nc2ccccc2c1=O [erastin] | 0.864 | 0.778
Nc1ncnc2c1ncn2C1OC(COP(=O)(O)O)C(O)C1O (configuration not stated) [Adenosine 5'-monophosphate monohydrate] + CCOc1ccccc1-n1c(C(C)N2CCN(C(=O)COc3ccc(Cl)cc3)CC2)nc2ccccc2c1=O [erastin] | 0.97 | 1.07
CC(C)(C)NC(=O)[C@H]1CC[C@H]2[C@@H]3CC[C@H]4NC(=O)C=C[C@]4(C)[C@H]3CC[C@]12C [Finasteride] + CCOc1ccccc1-n1c(C(C)N2CCN(C(=O)COc3ccc(Cl)cc3)CC2)nc2ccccc2c1=O [erastin] | 0.873 | 0.646
O=C(O)C(O)Cc1ccc(O)c(O)c1 (configuration not stated) [Sodium Danshensu] + CCOc1ccccc1-n1c(C(C)N2CCN(C(=O)COc3ccc(Cl)cc3)CC2)nc2ccccc2c1=O [erastin] | 0.746 | 0.968
COc1ccc(N(C(=O)Nc2c(C)cccc2C)c2cc(Nc3ccc(N4CCN(C)CC4)cc3)ncn2)c(OC)c1 + CCOc1ccccc1-n1c(C(C)N2CCN(C(=O)COc3ccc(Cl)cc3)CC2)nc2ccccc2c1=O [erastin] | 0.553 | 0.852
CC[C@@H]1/C=C(\C)C[C@H](C)C[C@H](OC)[C@H]2O[C@@](O)(C(=O)C(=O)N3CCCC[C@H]3C(=O)O[C@H](/C(C)=C/[C@@H]3CC[C@@H](O)[C@H](OC)C3)[C@H](C)[C@@H](O)CC1=O)[C@H](C)C[C@@H]2OC [Ascomycin] + CCOc1ccccc1-n1c(C(C)N2CCN(C(=O)COc3ccc(Cl)cc3)CC2)nc2ccccc2c1=O [erastin] | 0.086 | 0.303
CC(C)c1cc(C(C)C)c(CC(=O)NS(=O)(=O)Oc2c(C(C)C)cccc2C(C)C)c(C(C)C)c1 [Avasimibe] + CCOc1ccccc1-n1c(C(C)N2CCN(C(=O)COc3ccc(Cl)cc3)CC2)nc2ccccc2c1=O [erastin] | 0.508 | 0.791
C=C[C@H]1CN2CC[C@H]1C[C@@H]2[C@@H](O)c1ccnc2ccc(OC)cc12 [Quinidine sulfate] + CCOc1ccccc1-n1c(C(C)N2CCN(C(=O)COc3ccc(Cl)cc3)CC2)nc2ccccc2c1=O [erastin] | 0.7 | 0.398
NC(=O)c1cnccn1 [Pyrazinamide] + CCOc1ccccc1-n1c(C(C)N2CCN(C(=O)COc3ccc(Cl)cc3)CC2)nc2ccccc2c1=O [erastin] | 0.791 | 0.948
COc1ccc(-c2coc3cc(O)cc(O)c3c2=O)cc1 [Biochanin A] + CCOc1ccccc1-n1c(C(C)N2CCN(C(=O)COc3ccc(Cl)cc3)CC2)nc2ccccc2c1=O [erastin] | 0.589 | 0.559
